Results published in PubChem BioAssay (EPA / NIEHS).
Calls of active or inactive are those of the source. Rule for the calls: active = hit-call score of the fitted dose curve at least 0.9, where 1 is the maximum; inactive = score below 0.9.

Assay: ATG_BRE_CIS: Attagene CIS-FACTORIAL HepG2 Assay for human Bone Morphogenetic Protein (BMP) Response Element (BRE) (AID 2282933)
Conditions: HepG2 BMP response element reporter, Attagene transcription factor profiling; actives raise or lower the signal
Experimental: ATG_CIS is a cell-based, multiplexed-readout assay that uses HepG2, a human liver cell line, with measurements taken at 24 hours after chemical dosing in a 24-well plate.ATG_BRE_CIS is one of 52 assay component(s) measured or calculated from the ATG_CIS assay. It is designed to make measurements of mRNA induction, a form of inducible reporter, as detected with fluorescence intensity signals by Reverse transcription polymerase chain reaction (RT-PCR) and Capillary electrophoresis technology.Data from the assay component ATG_BRE_CIS was analyzed into 1 assay endpoint. This assay endpoint, ATG_BRE_CIS, was analyzed with bidirectional fitting relative to DMSO as the negative control and baseline of activity. Using a type of inducible reporter, measures of mRNA for gain or loss-of-signal activity can be used to understand the reporter gene at the transcription factor-level as they relate to the gene SMAD1. Furthermore, this assay endpoint can be referred to as a primary readout, because this assay has produced multiple assay endpoints where this one serves a reporter gene function. To generalize the intended target to other relatable targets, this assay endpoint is annotated to the dna binding intended target family, where the subfamily is Smad protein.
Human liver HepG2 cells are transiently transfected with multiple reporter transcription units (MRTUs) in 6-well plates using FuGene 6 reagent (Roche; 3 ml FuGene/1 mg DNA). The MRTU constructs are regulated by a cis-regulating element (promoter). […] A major difference between the CIS and TRANS system is that in CIS activities of endogenous TFs are measured, whereas the TRANS assay evaluates changes in activities of exogenous, chimeric NR-Gal4 proteins. […] At the end of 24 hour incubation, total RNA was isolated using TriZol reagent (Invitrogen). The isolated RNA is then reverse-transcribed using oligo(dT) primer and Mo-MLV reverse transcriptase (Invitrogen) with DNAse I (Ambion) treatment for 30 min. The one-tenth of the produced cDNA was amplified by PCR using Taq DNA polymerase (Invitrogen) and two reporter sequence-specific primers. The PCR products were fluorescently labeled by primer extension with 6-arboxyfluorescein (6-FAM) 5'-labeled reporter sequence-specific primer (2 min at 95 C, 20 s at 68 C and 10 min at 72 C) and these products were digested with 5U of HpaI (New England Biolabs) for 2h at 37 C. The fragments were purified using Qiaquick PCR columns (Qiagen), analyzed on an ABI 3130xL genetic analyzer (Applied Biosystems) with peak positions identified by using a set of X-rhodamine (ROX)-labeled MapMarker1000 molecular weight standards (BioVentures). The raw capillary electrophoresis data was processed using Attagraph software (Attagene).

Structure (SMILES) | outcome | AC50
O=C(CBr)c1ccc(O)cc1 | inactive | –
c1ccc2sc(SNC3CCCCC3)nc2c1 | inactive | –
CCCCN(CCCC)C(=S)S | – | 146 µM (active)
Nc1ncn[nH]1 | inactive | –
O=C(CCl)NCO | inactive | –
CCOP(=O)(OCC)OC(=CCl)c1ccc(Cl)cc1Cl | inactive | –
CCN(CCO)CCO | inactive | –
ClCCN1CCOCC1 | inactive | –
ClCc1ccccc1CCl | inactive | –
CC(C)[N+](=O)[O-] | inactive | –
ClCCCCl | inactive | –
CC(C)O.CC(C)O.OCCN(CCO)CCO.OCCN(CCO)CCO.[Ti] | – | 6.97 µM (active)
CC(F)(F)CC(F)(F)F | inactive | –
CC1CC(=O)O1 (stereo not given) | inactive | –
CCOC(=O)OC1=C(c2cc(C)ccc2C)C(=O)NC12CCC(OC)CC2 (stereo not given) | inactive | –
Cc1cc(-c2cc(C)c(N)c(C)c2)cc(C)c1N | inactive | –
CCOP(=O)(OCC)SCCSCC | inactive | –
Nc1c(Oc2ccccc2)cc(O)c2c1C(=O)c1ccccc1C2=O | – | 13.2 µM (active)
Nc1nc(=S)[nH][nH]1 | inactive | –
Cc1ccc(OP(=O)(Oc2ccc(C)cc2C)Oc2ccc(C)cc2C)c(C)c1 | inactive | –

Structure (SMILES) | outcome | AC50
CCCCOC(C)=O | inactive | –
CCCCCCCCCCCCOS(=O)(=O)O | inactive | –
CCCCCCCCCCCCN(C)C | inactive | –
c1cc[c]([Sb]([c]2ccccc2)[c]2ccccc2)cc1 | inactive | –
Oc1c(Cl)cc(Cl)cc1Cl | inactive | –
C=CCOC(F)(C(F)(F)F)C(F)(F)F | inactive | –
OC(Cc1ccccc1Cl)(Cn1cncn1)C1(Cl)CC1 (stereo not given) | inactive | –
C1CN2CCN1CC2 | inactive | –
CC(C)(c1ccc(O)c(-c2ccccc2)c1)c1ccc(O)c(-c2ccccc2)c1 | inactive | –
CN(CCCC(O)c1cccnc1)N=O (stereo not given) | inactive | –
Cl[C@H]1OCCO[C@@H]1Cl | inactive | –
OC(c1ccc(Cl)cc1)(c1ccc(Cl)cc1)c1cccnc1 | inactive | –
[Cl][Sn]([c]1ccccc1)([c]1ccccc1)[c]1ccccc1 | inactive | –
CCC[N+](CCC)(CCC)CCC | inactive | –
CN(N=O)c1ccc([N+](=O)[O-])cc1 | inactive | –
CC(C=O)Cc1ccc2c(c1)OCO2 (stereo not given) | inactive | –
O=C(CCl)Nc1ccccc1 | – | 5.35 µM (active)
O=S(=O)(C(Cl)(Cl)Cl)C(Cl)(Cl)Cl | – | 18.7 µM (active)
Cc1cc(Cl)ccc1N | inactive | –
CNC(=O)O/N=C/C(C)(C)S(C)(=O)=O | inactive | –
